Reference: PubChem BioAssay AID1259240 (Keith Lab, Institute of Cancer Science, University of …, 2017)
Activity calls are given as the source filed them. Cut-off read from the data, not from the text of the source: active = fold change mostly below about -2 (no sharp cut-off); inactive = mostly above about -1.8.

Experiment: modulation of TERT promoter-driven luciferase – cell-based, luciferase reporter, human, primary screen (AID 1259240)
Conditions: A2780 TERT promoter luciferase reporter, 16 h; at 20 µM, fold versus average of vehicle-only wells

Fold change, active:
N=c1n(CCN2CCOCC2)c2ccccc2n1CC(O)c1ccco1 (stereo not given) -2.53
Cc1nn2c3cc(N4CCOCC4)ccc3nc2c2ccccc12 -2.16
CCc1cccc(Nc2nc3ccccc3n3cnnc23)c1 -4.16
CC(=O)c1sc2nc(-c3ccc(Br)cc3)cn2c1C -17
CCOC(=O)c1c(C)n(C)c2ccc(OCC(O)CN3CCCCC3C)cc12 (stereo not given) -2.14

Fold change, inactive:
CC(C)NC(=O)Cn1ncc2c3ccccc3n(C)c2c1=O 1.04
CS(=O)(=O)N1N=C(c2cccs2)CC1c1ccccc1F (stereo not given) -1.2
CCOC(=O)Cn1c(=O)oc2cc(S(=O)(=O)N3CCCC3)ccc21 -1.16
COc1ccc(CCNc2ccc3nnc(C)n3n2)c(OC)c1 -1.29
FC(F)(F)c1ccc2c(c1)C1C=CCC1C(c1ccncc1)N2 (stereo not given) -1.04
Cc1cccc2sc(NC(=O)c3ccc(CNc4c(NC5CCCC5)c(=O)c4=O)cc3)nc12 -1.04
CC(Sc1nc(-c2ccco2)nc2c1c(=O)n(C)c(=O)n2C)C(=O)O (stereo not given) 1.38
COc1ccc(-c2nnc3c4ccccc4c(C)nn23)cc1S(=O)(=O)NC(C)C -1.07
S=c1nc(-c2ccccc2)n(CCCn2ccnc2)c2c1CCCC2 1.02
CN(CC(=O)Nc1ccc(Br)cc1)S(=O)(=O)c1ccc2c(c1)CCC(=O)N2 -1.38
c1ccc(CNc2nc3ccccc3n3cnnc23)nc1 1.11
Fc1ccc(Nc2nnc(Cc3ccncc3)c3ccccc23)cc1 -1.37
CCOC(=O)Cc1nnc2c(Nc3ccccc3Cl)nc3nonc3n12 -1.8
O=c1/c(=C/c2ccco2)sc2nc(-c3ccco3)nn12 -1.71
Cc1ccc(S(=O)(=O)N2N=C(c3ccc(NS(C)(=O)=O)cc3)CC2c2ccco2)cc1 (stereo not given) -1.45
COc1ccc(S(=O)(=O)n2cnc3ccccc32)c(C)c1 -1.08
O=C(c1ccc2c(=O)n3c(nc2c1)CCCCC3)N1CCCCCC1 1.21
CCc1ccc2[nH]cc(S(=O)(=O)c3ccc(F)cc3)c(=O)c2c1 -1.48
NC(=O)C1CCN(c2nc3ccccn3c(=O)c2/C=C2/SC(=S)N(CC(=O)O)C2=O)CC1 -1.43
Cc1ccc2[nH]cc(S(=O)(=O)c3ccc(F)cc3)c(=O)c2c1 -1.06
CC(=O)C(Sc1nc(C)nc2c1c(=O)n(C)c(=O)n2C)C(C)=O 1.87
O=C(O)c1c2c(nc3ccc(S(=O)(=O)N4CCC(C(=O)N5CCCCCC5)CC4)cc13)CCCC2 1.03
CCOc1csc2nc(C)cc(C)c12 -1.22
CCOC(=O)c1oc2ccc(S(=O)(=O)n3nc(-c4ccc(OC)cc4OC)cc3N)cc2c1C -1.57
COc1ccc2cc3c(N)nn(C(=O)CN4CCOCC4)c3nc2c1 -1.27
CCOC(=O)Cc1csc(NC(=O)Nc2cccs2)n1 1.33
CC1=NN(c2nc3ccccc3nc2-n2nc(C)cc2C)C(=O)C1 -1.08
O=C(Nc1nccs1)c1cc2ccccc2c(=O)s1 -1.86
COc1ccc(C2c3c(oc4ccc(F)cc4c3=O)C(=O)N2Cc2ccc3c(c2)OCO3)cc1 (stereo not given) -1.27
CCOC(=O)N1CCN(c2c(NC3CCCC(C)C3C)c(=O)c2=O)CC1 (stereo not given) 1.1
Cn1c(=O)[nH]c(=O)c2c1nc(NCCCO)n2Cc1ccccc1Cl -1.16
COc1cc(NC(=O)Nc2ccc3snnc3c2)cc(OC)c1OC -1.49
O=C(O)CN1C(=O)/C(=C\c2ccc(-c3ccccc3)o2)SC1=S -1.88
Cc1ccn2c(NC(=O)C(C)C)c(-c3ccc(F)cc3)nc2c1 -1.4

outcome, inactive:
COc1ccc(-c2nc(CSc3nc4c(c(=O)[nH]3)CCC4)c(C)o2)cc1
